# Measurements published in the supplement of paper PMC11417369.
# In all, about 25,000 sequences were measured (“ln(normalized median fluorescence intensity)”: median about 9.3, highest 2% from about 10 on). The sample holds the highest values, similar sequences and a random draw of the others, so the mix is not that of the screen.
# System: PF3D7_0420300 AP2 domain 1 (GST-tagged)
# Assay: gcPBM binding intensity (ln(normalized median fluorescence intensity)); higher = stronger DNA binding
# Outline: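 Alexa488 anti-GST antibody, scanned at 488 nm, detected GST-tagged P. falciparum DNA-binding domains that had been expressed in E. coli and incubated for 1 h on an Agilent 4 × 180k array. The array carried primer-extended double-stranded 36-bp intergenic genomic probes and negative controls. Binding intensity is the highest Masliner-normalised natural-log median intensity across replicate spots of either orientation of each probe.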
row,Sequence,gcPBM binding intensity (ln)
1,AATAAAGCAATAAATACACACATATTTATATTTATA [CACACA_site7390],9.56
2,ATAAATACTAAAAATGAAATATAGAAAATAGCAATA [CACACA_negctrl_site501],9.61
3,AAAAAAAATTAAATAAATAAATATACACATATATAT [GTGCAC_negctrl_site394],9.26
4,AATTAACAAAAACACACACACACACCGACAAAAAAA [CACACA_site4444],10.3
5,GTTACACCAACAAACACACACACACCCACCCACAAA [CACACA_site2427],10.2
6,TATAGATACATATACACACACACACCCACATATATA [CACACA_site3436],10.2
7,TATTTATATTTATATACACACATACATATTTATATT [CACACA_site6535],9.57
8,TAAAAATTGAAGCACACACACAAAAGAAATACAATA [CACACA_site1113],10.2
9,ATTATATATAATATAGTGCATGTAAAAAATAAAACA,9.48
10,CACAAAAATAAACACACACACATATATATTTATTAT [CACACA_site5923],10.2
11,AGAATGGTTTATAAAGGTACGTAATTTTTAATTTTA [XGTACX_site383],9.06
12,AAAAAAAAAAAAAACACACACACACGCAGATATATA [CACACA_site6672],10.1
13,AAAAAAAAAAAAAAAAAAAAAAATATATATATATAT [XGTACX_negctrl_site33],9.26
14,AATGCTATCATTAATGCACACATTTAAACTTAATAT [CACACA_site5878],9.36
15,ATACATCAAGGACACACACACACACCCACACCCACA [CACACA_site8013],10.3
16,AATATATATAAATAAACACACACAAATATAATAAAA [CACACA_site9176],10.2
17,GCTCAATTTTTGGGTACACACAAATGTATAAGAATA [CACACA_site7178],9.22
18,TTTACAAAAAATTATACACACACGTACAGATAAATA [CACACA_site4678],9.89
19,GTAATACCCAAACACACACACATACCCATATATATA [CACACA_site5510],10

row,Sequence,gcPBM binding intensity (ln)
1,TAAATTTTAATATGCACACAAAATGTTATATTAAAA [CACACA_site4366],9.11
2,CATATATATATATATACACACATATATATTTTCTTT [CACACA_site1457],9.46
3,TACATATATATAAATACACACACACCCACCTTATAA [CACACA_site9346],10.1
4,TAAAAATATAGGTATACACACATATAAATATAAATA [CACACA_site7785],9.64
5,AATGGCAAAATAGGCACACACACATATACAGATATA [CACACA_site4726],10.1
6,GATATTAAAATATGTAGTACACATATTATATCATAT [XGTACX_site4167],9.18
7,CACGCATACGGACACACACACACACCGATATATATA [CACACA_site4521],10.3
8,ATAATAAAAAAAAATGCACACATATATATATATATA [CACACA_site8766],9.21
9,AAAAGGAACAGACACACACACATATATAAATATGTA [CACACA_site7656],9.97
10,TATGTACACCCATATACACACCTCTATAATATATAT [CACACA_site4563],9.67
11,AAAAAAAAAAGACACACACACATATAAATATAAATA [CACACA_site6899],10.2
12,TATATAAACACGTACACACACATATAGGTATTTATA [CACACA_site7615],9.97
13,GTTAATATTTTTGGGGGTACTTAAAAAAAAAAAAAA [XGTACX_site1477],9.22
14,CATTTATTTTTGTTCTGTACATAAAGATGAACAAAA [XGTACX_site6797],8.81
15,CAAACCCACCAACACACACACACAAAAATGATTAAA [CACACA_site2432],9.82
16,GGGAAAATAAATAAAGTGCAGATATTAAAAGTTGTA,9.41
17,TATATACATACATATACACACATATATATATATATA [CACACA_site401],9.44
18,TTTATATTATTTTAAACATGCACAAGTATAATTTAT [TGCATGCA_site233],8.97
19,CAAATACAGAAACACACACACATATACATATATATA [CACACA_site3498],9.97

row,Sequence,gcPBM binding intensity (ln)
1,TGCACGCACAGACACACACACAACTAAAAAATAATG [CACACA_site7250],9.72
2,GTATATAGTATGTAGAGTACTAATTTCCATATGTTC [XGTACX_site7816],9.25
3,ATTTATTCATTTGGGTGTACTATTTAAAAAAAACAA [XGTACX_site498],9.18
4,TAAATATATAAATACACACAAACATACATATATATA [CACACA_site4050],9.88
5,TTAAACCGTGGGAGCACACACACACCCCCACCCATA [CACACA_site331],10.2
6,ATATTAACTTTTATTACACACTCTCAACTTTTATTT [CACACA_site6176],9.72
7,GTAACATACACATATACACACACACCGATATACATA [CACACA_site8278],10.2
8,TTATTTAGTATATTATGTACATACAATGCCTGGGAA [XGTACX_site4578],9.21
9,AAACTTGACGGACACACACACACATATATAAAAAAA [CACACA_site4577],10
10,CAAACCCACGGACACACACACACAAAAATGATTAAA [CACACA_site5365],9.93
11,TATTGCCCTTGACACACACACATATAAATAAATATA [CACACA_site7220],9.84
12,AAGGGAAAATAATAAAAGAAAAAGAAAAAAAAAAAA [CACACA_negctrl_site1518],9.21
13,AATATAAATAAAAACACACACAATGGTACAGATATA [CACACA_site5930],10.1
14,ATATAAGAAAAGCACACACACACAAAAAAAAAAAAA [CACACA_site2827],10.1
15,TAATAATTATTGCACGCACACAAAAACCTATAGATT [CACACA_site2931],9.45
16,CCCGAACAAACAAATAAACACACAAAAAAAAATATA [CACACA_site8540],9.63
17,TATAAATTTATAAATAGTACATATATTTATATATAT [XGTACX_site6433],9.07
18,TAGAAGCATGGACACACACACATACATACCCATACA [CACACA_site4916],10
19,AATATATAAATATATACACACAAAAACATATATATA [CACACA_site1318],9.8
